In the library only some 4.1% were active in any assay of this set; here they are far more common.
HIV Env fusion: HIV envelope-mediated fusion inhibition. inhibition, % at 12.3 µM. HeLa-JRFL Env/CEM21 cell fusion, luciferase. 360,000 compounds, 1.1% hits;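 active = mean replicate inhibition score of at least 50 and every replicate individually at or above 50; inconclusive = only one of the two criteria met; inactive = mean below 50 and not all replicates reaching 50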;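 note: 0% = plate neutral controls and 100% = maraviroc near 300 nM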
NSD2 HMT inh: inhibitors of human histone methyltransferase NSD2; O96028; NSD2 peptide methylation, AlphaScreen, 120 min; inhibition, % at 12.5 µM; 310,000 compounds, 0.54% hits; AID 743445; in the data active = inhibition above about 50%
F508del corr: CFTR F508del correction in bronchial cells. CFBE cells, YFP halide quenching; stimulated with forskolin plus potentiator P3; % fluorescence drop versus neutral controls. activity (quench increase), % at 7.58 µM. 350,000 compounds, 0.36% hits. AID 720511;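 active = mean added fluorescence quench of at least 8% versus neutral control, with both replicates also reaching 8%; inconclusive = only one of the mean or replicate conditions met; inactive = mean below 8% and not both replicates reaching 8%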;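 note: cells transiently co-express mutant CFTR-F508del with the halide-sensitive YFP; corrector assay measuring rescue of mutant channel to the surface after 24 h compound exposure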
PglD inh: inhibitors of Campylobacter jejuni PglD acetyltransferase; purified PglD enzyme, DTNB colorimetric CoA detection; inhibition, % at 12.5 µM; 360,000 compounds, 0.098% hits; AID 602405; in the data active = inhibition above about 16%, passing the limit was not always enough; inconclusive = no clear call, values can overlap the other calls
ALR H2O2 inh: human ALR oxidase inhibition via reduced H2O2. P55789. purified ALR, DTT oxidation, H2O2 HRP-luminol luminescence. inhibition, % (no concentration beside the values). 290,000 compounds, 3.8% hits. AID 485317;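 active = mean replicate inhibition above about 79%, with every replicate also reaching it, limit read from the data; inconclusive = only one of the two criteria met; inactive = mean below limit and not every replicate reaching it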
Target sequence (P55789 whole entry, looked up): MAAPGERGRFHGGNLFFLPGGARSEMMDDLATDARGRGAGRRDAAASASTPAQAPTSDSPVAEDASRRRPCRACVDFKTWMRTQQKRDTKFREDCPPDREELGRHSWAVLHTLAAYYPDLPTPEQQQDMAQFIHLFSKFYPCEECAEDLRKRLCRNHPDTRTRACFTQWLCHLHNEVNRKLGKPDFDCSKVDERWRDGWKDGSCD
CASP6 VEID inh: caspase-6 (human) enzyme inhibition | P55212 | 350,000 compounds, 0.53% hits | AID 686996 | inhibition, % at 12.5 µM | purified caspase-6, Z-VEID-R110 cleavage fluorescence;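 active = mean inhibition across replicates at least about 35%, with every replicate also reaching that limit, limit read from the data; inconclusive = only one of the two criteria met; inactive = neither criterion met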;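 note: 0% = median of neutral control wells and 100% = no fluorescence left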
Target sequence (P55212 24-179 limits assumed): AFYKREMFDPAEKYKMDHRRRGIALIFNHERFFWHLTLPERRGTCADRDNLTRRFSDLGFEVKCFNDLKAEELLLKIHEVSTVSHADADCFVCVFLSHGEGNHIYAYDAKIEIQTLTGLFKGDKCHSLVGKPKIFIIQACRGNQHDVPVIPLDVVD
Target sequence (P55212 194-293 limits assumed): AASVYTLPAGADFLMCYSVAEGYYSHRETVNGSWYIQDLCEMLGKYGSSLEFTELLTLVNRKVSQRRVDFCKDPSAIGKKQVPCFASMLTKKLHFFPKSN
Starred values were filed as active, the others as inactive; [ ] = another dose, or the depositor's remark.

How did O=c1c2ccccc2nc(SCc2ccccc2)n1Cc1ccco1 do in these assays?
HIV Env fusion: -36.0; NSD2 HMT inh: -7.1; PglD inh: -1.5; ALR H2O2 inh: -0.4

Results for COc1ccc(CNC(=O)N(C)C[C@@H]2OCc3ccccc3-c3c(n(C)c4ccccc34)C(=O)N([C@H](C)CO)C[C@@H]2C)cc1 ?
HIV Env fusion: 85.1*[16.7 µM]; F508del corr: 1.1; PglD inh: 1.3; CASP6 VEID inh: 1.3

What do the screens show for `O=S1(=O)CC2N=C(N(Cc3ccc(F)cc3Cl)c3ccccc3F)SC2C1` (configuration not stated)?
HIV Env fusion: 39.7; NSD2 HMT inh: 34.6; ALR H2O2 inh: 98.0*; CASP6 VEID inh: 3.5

What do the screens show for `C[C@H](CO)N1C[C@H](C)[C@H](CN(C)S(=O)(=O)c2cn(C)cn2)Oc2ncc(C3=CCCC3)cc2C1=O`?
HIV Env fusion: -12.0[16.7 µM]; F508del corr: -3.0; PglD inh: 0.0; CASP6 VEID inh: 2.6

What do the screens show for `COc1ccccc1N(Cc1ccccc1)S(=O)(=O)c1cccc(C(=O)Nc2ccccn2)c1`?
HIV Env fusion: 28.0; NSD2 HMT inh: 0.8; F508del corr: 1.6; PglD inh: -3.7; ALR H2O2 inh: -1.4; CASP6 VEID inh: 39.4*

How did Cc1cc(NC(=O)CSc2cn(CC(=O)N(C(C)C)C(C)C)c3ccccc23)no1 do in these assays?
HIV Env fusion: 0.8; NSD2 HMT inh: 4.7; F508del corr: 2.5; PglD inh: -2.7; ALR H2O2 inh: 98.2*; CASP6 VEID inh: 6.9

How did CC(=O)c1c(C)oc(C)c1CSCc1ccc(C(=O)O)o1 do in these assays?
HIV Env fusion: 2.2; NSD2 HMT inh: 28.7; PglD inh: -2.3; ALR H2O2 inh: 97.4*

How did Brc1ccc2nc(-c3cccs3)c(NCC3CCCO3)n2c1 (configuration not stated) do in these assays?
HIV Env fusion: -26.4; NSD2 HMT inh: 2.0; F508del corr: -0.8; ALR H2O2 inh: 98.3*; CASP6 VEID inh: 2.8

How did CN(C)CC#Cc1cccc(-c2nc(C(=O)NCCCN3CCOCC3)cc3c2[C@H](CCO)N(S(=O)C(C)(C)C)C3)c1 (some centres not stated) do in these assays?
HIV Env fusion: 1.8[16.7 µM]

Results for O=C(N/N=C/c1ccc(O)cc1)c1cccc(C(F)(F)F)c1 ?
HIV Env fusion: -29.8; NSD2 HMT inh: -3.9; ALR H2O2 inh: 97.8*

How did Cc1nc2ccc(S(=O)(=O)NC(C(=O)NCc3ccco3)C(C)C)cc2s1 (configuration not stated) do in these assays?
HIV Env fusion: 9.3; F508del corr: -2.7; PglD inh: 2.2; ALR H2O2 inh: 23.0; CASP6 VEID inh: -0.7

What do the screens show for `O=c1[nH]c(=S)[nH]c2c1C(c1ccc(Br)cc1)c1c([nH]c(=S)[nH]c1=O)O2`?
HIV Env fusion: 7.4; F508del corr: -1.0; PglD inh: 14.8; CASP6 VEID inh: 95.6*

What do the screens show for `CCCOC(=O)c1ccc(Oc2c(-c3ccc(O)cc3O)n[nH]c2C)cc1`?
NSD2 HMT inh: 4.6; PglD inh: 5.7; ALR H2O2 inh: 48.0

How did CCOC(=O)c1[nH]c(C)c(C(=O)N2CCN(c3ccccc3)CC2)c1C do in these assays?
HIV Env fusion: 12.4; NSD2 HMT inh: -1.1; PglD inh: 0.8; ALR H2O2 inh: 98.4*

What do the screens show for `COc1ccccc1-c1ccc2c(c1)O[C@@H](CN(C)C(=O)c1cccnc1)[C@@H](C)CN([C@H](C)CO)S2(=O)=O`?
F508del corr: 0.5; PglD inh: 1.3; CASP6 VEID inh: -4.9

How did CCCn1cnc2cc(NCc3cccc(OC)c3O)ccc21 do in these assays?
HIV Env fusion: 4.9; NSD2 HMT inh: 5.2; PglD inh: -4.4; ALR H2O2 inh: 85.4*

How did CC1=Nc2ccc(C)cc2/C1=C/c1c(N)n2c(S(=O)(=O)C(C)C)nsc2nc1=O do in these assays?
HIV Env fusion: -5.6; NSD2 HMT inh: 8.5; F508del corr: -1.7; CASP6 VEID inh: 8.2

How did Cc1cc(C(=O)COC(=O)c2cc(Cl)c(O)c(Cl)c2)c(C)n1C do in these assays?
HIV Env fusion: -0.6; NSD2 HMT inh: 8.7; F508del corr: -3.9; PglD inh: 3.7; ALR H2O2 inh: 6.5; CASP6 VEID inh: 57.8*

Results for COC(=O)C1CSC(C(=O)OC)N1C(=O)Nc1ccccc1 (configuration not stated) ?
NSD2 HMT inh: -1.7; PglD inh: -6.3

What do the screens show for `COc1ccc(C=C(C#N)C(=O)c2ccccc2)cc1`?
HIV Env fusion: 4.8; NSD2 HMT inh: 17.4; F508del corr: -3.8; CASP6 VEID inh: 0.1

How did S=C1Cc2ccccc2N1 do in these assays?
HIV Env fusion: 73.0*; F508del corr: -14.0; PglD inh: 6.0; CASP6 VEID inh: 20.4

Results for Cc1[nH]n(-c2ccccc2)c(=O)c1C(c1ccccc1[N+](=O)[O-])C(C#N)C#N (configuration not stated) ?
HIV Env fusion: 5.5; NSD2 HMT inh: 1.4; F508del corr: 0.1; PglD inh: -3.0; ALR H2O2 inh: 36.8; CASP6 VEID inh: 7.7

What do the screens show for `CCC(C)N1CC(O)=C(c2nc3ccccc3[nH]2)C1=N` (configuration not stated)?
NSD2 HMT inh: 3.8; F508del corr: 0.6; PglD inh: -6.5; ALR H2O2 inh: 81.7*; CASP6 VEID inh: 8.3

How did COc1ccc(COC[C@@]23Oc4ccccc4[C@@H](NC(=S)N2C)[C@H]3CO[Si](C)(C)C(C)(C)C)cc1 do in these assays?
HIV Env fusion: inconclusive; F508del corr: 0.0; PglD inh: 0.6; CASP6 VEID inh: 1.5

How did CCN1CCN(c2cc(C)c3cc(NC(=O)CCC(=O)N4CCN(c5ccccc5OC)CC4)ccc3n2)CC1 do in these assays?
HIV Env fusion: 4.8; NSD2 HMT inh: 17.2; F508del corr: 2.6; PglD inh: -5.0; ALR H2O2 inh: 47.7; CASP6 VEID inh: -4.5

Results for CCCNC(=O)C[C@@H]1CC[C@@H]2[C@H](COC[C@H](O)CN2C(=O)Nc2ccc3c(c2)OCO3)O1 ?
F508del corr: -0.4; PglD inh: 1.2; CASP6 VEID inh: -2.1

Results for CC1(Cc2ccccc2OC(F)(F)F)C(=O)Nc2ccc(-c3ccsc3)cc21 (configuration not stated) ?
HIV Env fusion: 71.1*; NSD2 HMT inh: 8.0; F508del corr: 0.5; PglD inh: 1.1; CASP6 VEID inh: -1.8

Results for Cn1cnc(S(=O)(=O)N2C[C@H](O)COC[C@H]3O[C@H](CC(=O)NCc4ccc(F)cc4)CC[C@@H]32)c1 ?
F508del corr: -0.6; PglD inh: -2.0; CASP6 VEID inh: -1.5

Results for C[C@@H]1CN([C@@H](C)CO)C(=O)c2cc(NS(=O)(=O)c3ccc(F)cc3)ccc2O[C@@H](C)CCCCO[C@@H]1CN(C)C(=O)Cc1ccccc1 ?
HIV Env fusion: -1.2[16.7 µM]; F508del corr: 2.8; PglD inh: 6.0

How did COc1ccc(S(=O)(=O)N(C)C[C@@H]2OCCCC[C@@H](C)Oc3ccc(NC(=O)Nc4cccc5ccccc45)cc3C(=O)N([C@@H](C)CO)C[C@H]2C)cc1 do in these assays?
HIV Env fusion: -13.4[16.7 µM]; F508del corr: 2.1; PglD inh: 0.9; CASP6 VEID inh: 1.8

What do the screens show for `COc1ccccc1OS(=O)(=O)c1ccc(NC(C)=O)cc1`?
HIV Env fusion: -0.7; NSD2 HMT inh: -4.5; F508del corr: -1.2; PglD inh: 3.3; CASP6 VEID inh: -0.2

Source: PubChem (Broad Institute)
